Measured values: PubChem BioAssay (EPA / NIEHS)
Activity calls are given as the source filed them. How the source made its calls: active means hit-call score of the fitted dose curve at least 0.9, where 1 is the maximum; inactive means score below 0.9.

Tests used:
[1] = read-out: flavin-containing dimethylaniline monooxygenases 3 (FMO3), FMO3 (gene 2328); experiment: LTEA_HepaRG_FMO3: Life Technologies and Expression Analysis (LTEA) Assay for flavin-containing dimethylaniline monooxygenases 3 (FMO3) using HepaRG (AID 2283453); settings: mRNA level, 48 h; actives raise or lower the signal;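 on AC50: differentiated human HepaRG liver cells in serum-free induction medium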
Outline: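 FMO3 transcript quantified by TaqMan qRT-PCR against three housekeeping genes after 48 h chemical exposure of HepaRG cells. Eight-point half-log series, top 100 uM, 0.5% DMSO vehicle; phenobarbital 1mM induction control; up- or down-regulation fitted.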

[2] = read-out: Cytochrome P450 (CYP1A1), CYP1A1 (gene 1543); experiment: LTEA_HepaRG_CYP1A1: Life Technologies and Expression Analysis (LTEA) Assay for Cytochrome P450 (CYP1A1) using HepaRG (AID 2283454); settings: mRNA level, 48 h; actives raise or lower the signal
Outline: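 qRT-PCR read-out: CYP1A1 transcript normalized to three housekeeping genes, fitted bidirectionally against 0.5% DMSO vehicle baseline. Human HepaRG cells, 48 h chemical exposure, 8-point half-log series topping at 100 uM.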

[3] = read-out: CFLAR gene, CFLAR (gene 8837); experiment: LTEA_HepaRG_CFLAR: Life Technologies and Expression Analysis (LTEA) Assay for CFLAR gene using HepaRG (AID 2283455); settings: mRNA level, 48 h; actives raise or lower the signal
Outline: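 qRT-PCR read-out (Fluidigm/TaqMan) of CFLAR mRNA, normalized to three housekeeping genes, in differentiated human HepaRG cells after 48 h chemical exposure; 8-point half-log series from 100 uM in 0.5% DMSO; bidirectional curve fitting versus DMSO.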

[4] = read-out: Forkhead box O1 (FOXO1), FOXO1 (gene 2308); experiment: LTEA_HepaRG_FOXO1: Life Technologies and Expression Analysis (LTEA) Assay for Forkhead box O1 (FOXO1) using HepaRG (AID 2283456); settings: mRNA level, 48 h; actives raise or lower the signal
Outline: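 HepaRG, 48 h exposure, 8-pt half-log series from 100 uM in 0.5% DMSO, duplicates; Fluidigm qRT-PCR mRNA, housekeeping-normalised; bidirectional fit vs DMSO baseline.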

[5] = read-out: growth arrest and DNA damage 45 (GADD45A), GADD45A (gene 1647); experiment: LTEA_HepaRG_GADD45A: Life Technologies and Expression Analysis (LTEA) Assay for growth arrest and DNA damage 45 (GADD45A) using HepaRG (AID 2283458); settings: mRNA level, 48 h; actives raise or lower the signal
Outline: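 GADD45A expression was measured by TaqMan qRT-PCR against three housekeeping genes (ACTB, GAPDH, POLR2A) after 48 h treatment of HepaRG cells. Eight-point half-log series up to 100 uM in 0.5% DMSO, run in duplicate.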

[6] = read-out: Forkhead box O3 (FOXO3), FOXO3 (gene 2309); experiment: LTEA_HepaRG_FOXO3: Life Technologies and Expression Analysis (LTEA) Assay for Forkhead box O3 (FOXO3) using HepaRG (AID 2283459); settings: mRNA level, 48 h; actives raise or lower the signal
Outline: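 qRT-PCR readout of FOXO3 transcript, normalized to three housekeeping genes (ACTB, GAPDH, POLR2A); gain or loss fitted against 0.5% DMSO vehicle. HepaRG cells, 48 h chemical exposure, 8-point half-log series, top 100 uM.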

[7] = read-out: ABC Transporter (ABCB1), ABCB1 (gene 5243); experiment: LTEA_HepaRG_ABCB1: Life Technologies and Expression Analysis (LTEA) Assay for ABC Transporter (ABCB1) using HepaRG (AID 2283460); settings: mRNA level, 48 h; actives raise or lower the signal
Outline: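 HepaRG, 48 h exposure, 8-pt half-log series from 100 uM, 0.5% DMSO vehicle, duplicates. Readout: ABCB1 transcript by Fluidigm TaqMan qRT-PCR, housekeeping-normalized; bidirectional curve fit vs DMSO baseline.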

[8] = read-out: growth arrest and DNA damage 45 (GADD45B), GADD45B (gene 4616); experiment: LTEA_HepaRG_GADD45B: Life Technologies and Expression Analysis (LTEA) Assay for growth arrest and DNA damage 45 (GADD45B) using HepaRG (AID 2283461); settings: mRNA level, 48 h; actives raise or lower the signal
Outline: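 qRT-PCR read-out (Fluidigm TaqMan, housekeeping-normalized) of mRNA change in human HepaRG cells after 48 h chemical exposure; 8-point curve, top 100 uM, half-log steps, 0.5% DMSO vehicle; gain or loss fitted relative to DMSO baseline.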

[9] = read-out: ABC Transporter (ABCC3), ABCC3 (gene 8714); experiment: LTEA_HepaRG_ABCC3: Life Technologies and Expression Analysis (LTEA) Assay for ABC Transporter (ABCC3) using HepaRG (AID 2283462); settings: mRNA level, 48 h; actives raise or lower the signal
Outline: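 qRT-PCR read-out of ABCC3 transcript, normalized to three housekeeping genes (ACTB, GAPDH, POLR2A), after 48 h chemical exposure of human HepaRG cells. Eight half-log concentrations, highest 100 uM, in 0.5% DMSO; gain or loss fitted relative to DMSO baseline.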

[10] = CEETOX_H295R_TESTO: CeeTox H295R High-throughput Steroidogenesis Assay for Testosterone (TESTO) (AID 2283457); settings: actives raise or lower the signal
Outline: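 Readout: testosterone quantified by HPLC-MS/MS (C18, ESI positive) after MTBE liquid-liquid extraction of culture medium. Cells were H295R, 48 h chemical exposure per OECD 456 with modifications. Gain or loss of signal fitted relative to DMSO.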

## NC(N)=O
[1]
  outcome: inactive
[2]
  AC50: 81.8 µM (active)
[3]
  outcome: inactive
[4]
  outcome: inactive
[5]
  outcome: inactive
[6]
  outcome: inactive
[7]
  outcome: inactive
[8]
  outcome: inactive
[9]
  outcome: inactive

## CC1(C)C(=O)N(Cl)C(=O)N1Cl
[1]
  outcome: inactive
[2]
  AC50: 50 µM (active)
[3]
  outcome: inactive
[4]
  outcome: inactive
[5]
  outcome: inactive
[6]
  outcome: inactive
[7]
  outcome: inactive
[8]
  outcome: inactive
[9]
  outcome: inactive

## c1ccc2cc3ccccc3cc2c1
[1]
  outcome: inactive
[2]
  AC50: 10.5 µM (active)
[3]
  outcome: inactive
[4]
  outcome: inactive
[5]
  outcome: inactive
[6]
  outcome: inactive
[7]
  outcome: inactive
[8]
  outcome: inactive
[9]
  outcome: inactive

## C=CCc1cc(S(=O)(=O)c2ccc(O)c(CC=C)c2)ccc1O
[1]
  AC50: 76.9 µM (active)
[2]
  outcome: inactive
[3]
  outcome: inactive
[4]
  AC50: 79.6 µM (active)
[10]
  outcome: inactive
[5]
  outcome: inactive
[6]
  AC50: 84.9 µM (active)
[8]
  outcome: inactive
[9]
  outcome: inactive

## Cc1nc(-c2ccccn2)ncc1C(=O)Nn1cc(C)c2cc(F)ccc21
[1]
  AC50: 85.2 µM (active)
[2]
  AC50: 18.6 µM (active)
[3]
  outcome: inactive
[4]
  outcome: inactive
[5]
  outcome: inactive
[6]
  outcome: inactive
[7]
  AC50: 2.77 µM (active)
[8]
  outcome: inactive
[9]
  outcome: inactive

## Cn1cc[nH]c1=S
[1]
  outcome: inactive
[2]
  AC50: 37.4 µM (active)
[3]
  outcome: inactive
[4]
  outcome: inactive
[5]
  outcome: inactive
[6]
  outcome: inactive
[8]
  outcome: inactive
[9]
  outcome: inactive

## OC(CCl)CCl
[1]
  outcome: inactive
[2]
  AC50: 50 µM (active)
[3]
  outcome: inactive
[4]
  outcome: inactive
[5]
  outcome: inactive
[6]
  outcome: inactive
[7]
  outcome: inactive
[8]
  outcome: inactive
[9]
  outcome: inactive

## OC(Cn1cncn1)(Cn1cncn1)c1ccc(F)cc1F
[1]
  outcome: inactive
[2]
  outcome: inactive
[3]
  outcome: inactive
[4]
  outcome: inactive
[5]
  outcome: inactive
[6]
  outcome: inactive
[7]
  outcome: inactive
[8]
  outcome: inactive
[9]
  outcome: inactive
